The source of these data is PubChem BioAssay.

Assay [1] deals with Sentrin-specific protease 8 (Homo sapiens) (UniProt Q96LD8). In words: human SENP8 peptidase blockers, hit retest – biochemical, luminescence, single concentration, confirmation (AID 488912;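 active means mean inhibition across replicates above about 50%, limit read from the data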). The note with it: Recombinant SENP8, Z-RLRGG-aminoluciferin luminescence, 60 min; at 12.5 µM; stronger effect = higher value.
Assay [2] deals with Sentrin-specific protease 6 (Homo sapiens) (UniProt Q9GZR1). In words: inhibition of human SENP6 catalytic domain – biochemical, luminescence, single concentration, confirmation (AID 488915;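 active means mean inhibition above about 50% in the one-dose retest, limit read from the data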). The settings on record: recombinant SENP6, Z-RLRGG-aminoluciferin luminescence; at 12.5 µM; stronger effect = higher value.
Sentrin-specific protease 6 (Homo sapiens), sequence (Q9GZR1 628-1112 limits assumed): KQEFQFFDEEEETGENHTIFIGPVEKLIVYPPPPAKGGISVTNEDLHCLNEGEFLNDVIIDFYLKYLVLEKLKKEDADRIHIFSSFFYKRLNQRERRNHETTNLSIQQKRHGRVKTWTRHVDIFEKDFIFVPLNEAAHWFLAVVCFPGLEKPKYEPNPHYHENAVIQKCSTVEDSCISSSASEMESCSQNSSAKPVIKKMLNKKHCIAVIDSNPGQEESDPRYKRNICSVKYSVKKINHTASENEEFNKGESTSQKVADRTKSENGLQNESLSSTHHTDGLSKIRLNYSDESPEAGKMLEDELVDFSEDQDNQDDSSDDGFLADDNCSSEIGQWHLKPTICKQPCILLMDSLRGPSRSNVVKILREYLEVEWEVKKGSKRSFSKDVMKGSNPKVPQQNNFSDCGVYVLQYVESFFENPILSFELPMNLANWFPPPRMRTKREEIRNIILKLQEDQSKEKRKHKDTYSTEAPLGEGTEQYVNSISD
In assay [3] the target is Sentrin-specific protease 7 (Homo sapiens) (UniProt Q9BQF6). In words: human SENP7 peptidase blockers, hit retest – biochemical, luminescence, single concentration, confirmation (AID 488917;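 active means mean inhibition above about 50% in the one-dose retest, limit read from the data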). The settings on record: recombinant SENP7, Z-RLRGG-aminoluciferin luminescence, 40 min; at 12.5 µM; stronger effect = higher value.
Sentrin-specific protease 7 (Homo sapiens), sequence (Q9BQF6 706-1050 limits assumed): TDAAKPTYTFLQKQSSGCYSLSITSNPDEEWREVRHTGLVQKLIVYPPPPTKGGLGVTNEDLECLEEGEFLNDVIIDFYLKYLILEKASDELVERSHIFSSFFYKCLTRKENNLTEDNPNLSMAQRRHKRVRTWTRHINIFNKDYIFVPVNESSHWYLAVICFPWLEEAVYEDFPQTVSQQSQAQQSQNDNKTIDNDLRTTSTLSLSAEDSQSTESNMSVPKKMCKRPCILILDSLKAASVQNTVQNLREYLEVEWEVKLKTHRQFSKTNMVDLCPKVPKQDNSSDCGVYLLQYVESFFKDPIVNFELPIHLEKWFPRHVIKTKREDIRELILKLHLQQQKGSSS
Assay [4] deals with Caspase-3 (Homo sapiens) (UniProt P42574). In words: human caspase-3 activity blockade, out-of-family – biochemical, single concentration, selectivity assay for SENP inhibitor project, confirmation (AID 488918;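 active means mean inhibition above about 50%, limit read from the data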;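 further: plate controls were enzyme with DMSO for no effect and wells without caspase-3 for full effect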). The settings on record: purified caspase-3, Z-DEVD-aminoluciferin luminescence, 60 min; at 12.5 µM; stronger effect = higher value.
Caspase-3 (Homo sapiens), sequence (P42574 28-227 limits assumed): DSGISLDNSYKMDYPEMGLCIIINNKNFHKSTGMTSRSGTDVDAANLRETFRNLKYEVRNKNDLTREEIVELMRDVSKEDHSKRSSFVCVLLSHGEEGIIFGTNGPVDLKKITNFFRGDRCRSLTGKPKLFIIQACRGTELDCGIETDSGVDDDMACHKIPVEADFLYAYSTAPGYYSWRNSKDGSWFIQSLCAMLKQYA
Assay [5] can be described thus: Ultra-Glo luciferase signal interference – biochemical, single concentration, SENP8 reaction pre-completed, artefact control for SENP inhibitor project, confirmation (AID 488919;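 active means mean inhibition above about 50% when retested at one dose, limit read from the data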;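 further: plate controls were DMSO wells with completed reaction for no effect and substrate without enzyme for full effect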). The note with it: Pre-incubated SENP8/Z-RLRGG-aminoluciferin, luciferase luminescence interference; at 12.5 µM; stronger effect = higher value.
In assay [6] the target is Carboxy-terminal domain RNA polymerase II polypeptide A small phosphatase 1 (Homo sapiens) (UniProt Q9GZU7). In words: SCP1 melting temperature change from compounds – biophysical, differential scanning fluorimetry, orthogonal assay for Scp-1 inhibitor project, confirmation (AID 540329;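 active means substances whose mean melting-temperature shift, as a percentage of the reference inhibitor's shift, reaches about 5.3%, limit read from the data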;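 further: 0% = Tm of DMSO wells and 100% = Tm with sodium orthovanadate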). The note with it: Recombinant SCP1, Sypro Orange thermal shift Tm; at 40 µM; stronger effect = higher value.
Carboxy-terminal domain RNA polymerase II polypeptide A small phosphatase 1 (Homo sapiens), sequence (Q9GZU7 76-261 limits assumed): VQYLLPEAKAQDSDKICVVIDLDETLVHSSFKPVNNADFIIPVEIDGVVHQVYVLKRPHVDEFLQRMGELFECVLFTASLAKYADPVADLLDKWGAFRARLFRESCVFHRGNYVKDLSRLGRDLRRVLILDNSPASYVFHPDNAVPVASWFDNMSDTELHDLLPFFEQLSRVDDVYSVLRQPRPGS

The target of assay [7] is Tumor necrosis factor receptor superfamily member 10B (Homo sapiens) (UniProt O14763). In words: viability loss of caspase-8 NB7 cells with TRAIL – with/without TRAIL, luminescence panel, confirmation (AID 651596; in the data active means activity above about 50%). The settings on record: NB7 neuroblastoma + caspase-8, TRAIL sensitization, NB7 Caspase-8, with TRAIL, mean of runs, at 10 µM, stronger effect = higher value.
Tumor necrosis factor receptor superfamily member 10B (Homo sapiens), sequence (O14763 whole entry, looked up): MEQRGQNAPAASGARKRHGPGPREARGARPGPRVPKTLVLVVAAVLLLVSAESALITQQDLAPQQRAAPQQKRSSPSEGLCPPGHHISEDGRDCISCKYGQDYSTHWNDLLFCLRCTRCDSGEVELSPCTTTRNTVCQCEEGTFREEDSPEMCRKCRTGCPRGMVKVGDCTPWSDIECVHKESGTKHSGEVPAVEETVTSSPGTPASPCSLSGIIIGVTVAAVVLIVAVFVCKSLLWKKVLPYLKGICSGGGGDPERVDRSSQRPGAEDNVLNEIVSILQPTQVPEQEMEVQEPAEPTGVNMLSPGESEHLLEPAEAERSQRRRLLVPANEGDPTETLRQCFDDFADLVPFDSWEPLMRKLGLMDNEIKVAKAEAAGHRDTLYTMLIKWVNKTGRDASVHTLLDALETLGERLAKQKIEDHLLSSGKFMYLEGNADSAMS
Test in assay [8]: as above
The note with it: NB7 neuroblastoma + caspase-8, without TRAIL, NB7 Caspase-8, without TRAIL, mean of runs, at 10 µM.

For assay [9], the target named is Protein Mdm4 (Homo sapiens) + E3 ubiquitin-protein ligase Mdm2 (Homo sapiens) (UniProt O15151+Q00987). In words: human Mdm2/MdmX binding disruption – cell-based, luminescence, single concentration, set 2, confirmation (AID 504601). The note with it: SaOS-2 split-luciferase Mdm2/MdmX complementation, at 8 µM, stronger effect = higher value.
Protein Mdm4 (Homo sapiens) + E3 ubiquitin-protein ligase Mdm2 (Homo sapiens), sequence (O15151 whole entry, looked up): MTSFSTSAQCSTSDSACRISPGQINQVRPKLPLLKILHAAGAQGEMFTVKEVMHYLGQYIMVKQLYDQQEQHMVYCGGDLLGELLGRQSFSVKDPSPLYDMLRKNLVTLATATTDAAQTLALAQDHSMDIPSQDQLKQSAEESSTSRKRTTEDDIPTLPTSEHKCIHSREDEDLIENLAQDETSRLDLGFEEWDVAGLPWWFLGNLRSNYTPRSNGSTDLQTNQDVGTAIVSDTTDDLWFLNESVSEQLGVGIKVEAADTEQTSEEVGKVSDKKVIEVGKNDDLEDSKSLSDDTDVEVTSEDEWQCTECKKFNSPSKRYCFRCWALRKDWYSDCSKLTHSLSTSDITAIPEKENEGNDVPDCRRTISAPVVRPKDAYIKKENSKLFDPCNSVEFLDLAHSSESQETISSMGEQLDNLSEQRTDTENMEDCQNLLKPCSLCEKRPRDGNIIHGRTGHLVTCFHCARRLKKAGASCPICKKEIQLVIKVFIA
Protein Mdm4 (Homo sapiens) + E3 ubiquitin-protein ligase Mdm2 (Homo sapiens), sequence (Q00987 whole entry, looked up): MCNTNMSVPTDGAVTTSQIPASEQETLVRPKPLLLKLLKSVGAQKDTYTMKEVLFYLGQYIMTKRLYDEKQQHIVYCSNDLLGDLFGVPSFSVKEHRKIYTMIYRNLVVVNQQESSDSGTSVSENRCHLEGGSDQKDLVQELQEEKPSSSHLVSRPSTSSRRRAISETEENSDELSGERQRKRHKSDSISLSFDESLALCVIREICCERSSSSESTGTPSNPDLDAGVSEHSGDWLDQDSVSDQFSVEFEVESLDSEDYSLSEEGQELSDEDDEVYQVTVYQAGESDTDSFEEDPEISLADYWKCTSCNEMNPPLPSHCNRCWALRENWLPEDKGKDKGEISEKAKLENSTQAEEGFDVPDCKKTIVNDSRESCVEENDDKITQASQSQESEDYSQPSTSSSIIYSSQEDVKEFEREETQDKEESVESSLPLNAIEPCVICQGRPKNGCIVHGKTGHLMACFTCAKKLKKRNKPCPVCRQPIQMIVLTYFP
Assay [10] can be described thus: apoptosome-driven caspase-3 activation blockers – biochemical, fluorescence, DEVD-Rh110, 20 µM, confirmation (AID 504614;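 active means mean inhibition of at least 40% at 20 µM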;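 further: plate controls were DMSO wells for no effect and DEVD-CHO caspase inhibitor control wells for full effect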). The settings on record: reconstituted apoptosome, caspase-3 DEVD-Rh110 fluorescence; at 20 µM; stronger effect = higher value.
Assay [11] in a line: detection-step artefacts after completed caspase reaction – biochemical, fluorescence, Rh110, 20 µM, artefact control for Apaf-1 inhibitor project, confirmation (AID 504615;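 active means signal rise of 40% or more at 20 µM, treated as a fluorescence artifact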). The note with it: quenched caspase reaction, at 20 µM, stronger effect = higher value.
A short description of assay [12]: fluorescence interference of Apaf-1 inhibitor hits, dose response, artefact control for Apaf-1 inhibitor project (AID 588538; call rule not given here). The note with it: fluorescence interference counterscreen, Apaf-1 assay format.
Assay [13] can be described thus: inhibition of PEG-3 promoter luciferase signal – cell-based, HeLa, luciferase reporter, single concentration, confirmation (AID 602417;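 active means at 20 µM dose, 40% or more inhibition averaged across four replicates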). The settings on record: HeLa PEG-Prom luciferase reporter, luminescence, overnight; at 20 µM; stronger effect = higher value.
For assay [14], the target named is PEG-3 (UniProt Q6IN02). In words: inhibition of PEG-3 promoter-driven reporter – cell-based, HeLa, luciferase, CREF/GAPDH counter-screen panel, dose response (AID 624167). The note with it: CREF/GAPDH counter-screens; HeLa PEG-Prom luciferase reporter, overnight, run 1, dose range 1, at 100 µM (top of the series) unless noted.
PEG-3, sequence (Q6IN02 whole entry, looked up): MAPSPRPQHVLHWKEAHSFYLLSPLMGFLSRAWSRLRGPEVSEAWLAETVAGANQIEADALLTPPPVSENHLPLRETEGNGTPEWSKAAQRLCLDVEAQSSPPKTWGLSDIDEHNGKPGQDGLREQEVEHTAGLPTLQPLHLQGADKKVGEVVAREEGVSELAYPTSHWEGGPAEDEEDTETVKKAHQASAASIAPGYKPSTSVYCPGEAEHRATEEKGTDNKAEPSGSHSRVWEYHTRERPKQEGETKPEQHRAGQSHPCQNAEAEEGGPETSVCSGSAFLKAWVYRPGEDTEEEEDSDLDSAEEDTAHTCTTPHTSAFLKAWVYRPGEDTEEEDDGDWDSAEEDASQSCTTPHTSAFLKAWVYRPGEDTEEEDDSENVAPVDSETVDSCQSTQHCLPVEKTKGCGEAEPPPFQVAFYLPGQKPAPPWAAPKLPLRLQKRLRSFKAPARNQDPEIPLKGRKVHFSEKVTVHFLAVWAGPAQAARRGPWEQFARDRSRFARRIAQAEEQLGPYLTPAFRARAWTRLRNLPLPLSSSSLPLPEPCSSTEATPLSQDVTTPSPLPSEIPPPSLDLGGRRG
Assay [15] concerns the target PEG-3 (UniProt Q6IN02). Described as above. The settings on record: CREF/GAPDH counter-screens; HeLa PEG-Prom luciferase reporter, overnight, run 2, dose range 1, at 100 µM (top of the series) unless noted.
The nature of assay [16]: NF-kB reporter suppression in CF airway cells – cell-based, GFP fluorescence, single concentration, confirmation (AID 602472; in the data active means inhibition above about 40%;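 further: stimulus PAF is a Pseudomonas aeruginosa filtrate and not platelet activating factor; plate controls were DMSO wells with stimulus for no effect and unstimulated DMSO wells for full effect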). The settings on record: KKLEB CF airway cells, PAF-induced NF-kB-GFP fluorescence, overnight; at 5 µM; stronger effect = higher value.
The nature of assay [17]: NFkB reporter suppression in cystic fibrosis bronchial cells – cell-based, uHTS hits, panel, cytotoxicity readout, dose response (AID 624344). The note with it: CF bronchial epithelial cells, PAF-induced NFkB reporter inhibition, with PAF, run 1; at 79 µM (top of the series) unless noted.
Test in assay [18]: as above
The note with it: CF bronchial epithelial cells, PAF-induced NFkB reporter inhibition, with PAF, run 2; at 79 µM (top of the series) unless noted.

Assay [19] in a line: HIF-2a driven luciferase blockers, single dose – luminescence, 786-0 RCC cells, confirmation (AID 651580;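 active means mean inhibition across four replicates of at least 40 percent at the single tested concentration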). The settings on record: HIF-2a luciferase reporter luminescence, overnight, at 18.8 µM, stronger effect = higher value.
Assay [20] in a line: HIF-1a luciferase reporter signal reduction – MiaPaCa-2 cells, single concentration, counter-screen for HIF-2a inhibitor project, confirmation (AID 651589;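 active means mean inhibition of the reporter signal across four replicates at the single tested dose of 50% or more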). The note with it: MiaPaCa-2 HIF-1a luciferase reporter, desferoxamine, overnight; at 18.8 µM; stronger effect = higher value.
Assay [21] addresses Tumor necrosis factor receptor superfamily member 10B (Homo sapiens) (UniProt O14763). In words: compound enhancement of TRAIL-induced cell killing – NB7 cells plus caspase-8, luminescence, panel, dose response (AID 652002). The note with it: NB7 neuroblastoma +caspase-8, TRAIL sensitization, luminescence viability, NB7+Caspase-8, with TRAIL, run 1; at 12.5 µM (top of the series).

For assay [22] the target is unchanged. The assay is described as above. The note with it: NB7 neuroblastoma +caspase-8, TRAIL sensitization, luminescence viability, NB7+Caspase-8, with TRAIL, run 2; at 12.5 µM (top of the series).
Test in assay [23]: as above
The note with it: NB7 neuroblastoma +caspase-8, no TRAIL, compound-alone cytotoxicity counter-screen, luminescence viability, NB7+Caspase-8, run 1; at 12.5 µM (top of the series) unless noted.

Test in assay [24]: as above
The settings on record: NB7 neuroblastoma +caspase-8, no TRAIL, compound-alone cytotoxicity counter-screen, luminescence viability, NB7+Caspase-8, run 2; at 12.5 µM (top of the series) unless noted.

This is one part of the list. The source made the active and inactive calls.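 How the source made its calls, unless noted: active means mean inhibition of the luminescence signal across two replicates at or above 26 percent; inactive means the rest.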

Sentrin-specific protease 8 (Homo sapiens), sequence (Q96LD8 whole entry, looked up, the tested form may be a part): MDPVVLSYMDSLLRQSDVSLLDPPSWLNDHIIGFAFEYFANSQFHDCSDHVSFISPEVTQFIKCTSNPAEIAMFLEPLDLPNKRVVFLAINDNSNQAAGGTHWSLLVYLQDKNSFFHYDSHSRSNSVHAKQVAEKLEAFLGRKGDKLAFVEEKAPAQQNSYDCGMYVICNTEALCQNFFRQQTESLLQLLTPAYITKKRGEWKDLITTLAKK

`O=c1c2cc(-c3ccccc3)sc2nc2n1N=C(c1cccs1)CS2`: the inhibition is 11.6% (inactive) in assay [1]; 3.2% (inactive) in [2]; -0.5% (inactive) in assay [3]; 8.2% (inactive) in [4]; 3.2% (inactive) in assay [5]. Also, in assay [6], the thermal shift relative to vanadate control was 11.4% (active). The activity in assay [7] came out at 63.5%; in assay [8], 57.9%.

As to `CC(=O)c1ccc(S(=O)(=O)N2CCN(C(=O)/C=C/c3ccc4ccccc4n3)CC2)cc1`, the inhibition in assay [9] is 85.2% (active).

With `CCCCCCCCCCOC(=O)Cn1c(COc2ccc(C)cc2)[n+](C)c2ccccc21`, the inhibition is 103% (active) in assay [9] and 81.3% (active) in assay [10]. Moreover, the activation (fluorescence interference) in [11] is 25.8% (inactive). Further, the IC50 in assay [12] was > 100 µM (inactive).

Regarding `COc1cccc(/C=N/Nc2cc(C)nc(-c3ccccc3O)n2)c1O`, the inhibition in assay [9] was 99.7% (active); in [13], 94.4% (active); in [14], 100%; in assay [15], 102%.

For the compound `O=[N+]([O-])c1c(NCCO)cc(Sc2nc3ccccc3s2)c2nonc12`, the inhibition in assay [9] is 102% (active); in assay [10], 19.9% (inactive). Moreover, the activation (fluorescence interference) in assay [11] is 4.65% (inactive).

`CN(C)CC(O)COc1ccc(C(C)(C)c2ccc(OCC(O)CN(C)C)cc2)cc1` (stereo not drawn): the inhibition in assay [9] is 94.2% (active); in assay [13] it was 53% (active); in [14] it was 101%; in [15], 99.7%.

In the case of `CCOC(=O)/C(=C\c1ccc([N+](=O)[O-])cc1)C(=O)c1cc(C(C)=O)c(Nc2ccccc2)s1`, the inhibition in assay [9] was 100% (active). For the same compound, the activity in assay [7] stood at 95.3%; in assay [8], 95.6%.

In the case of `NC(N)=NCCCc1cn(CC(=O)N2CCNCC2)nn1`, the inhibition in [10] is 9.2% (inactive). Further, the activation (fluorescence interference) in assay [11] is -2.11% (inactive).

`CCC(=O)Nc1c(S(=O)(=O)c2ccccc2)c2nc3ccccc3nc2n1Cc1ccccc1`: in assay [10], the inhibition was 16.3% (inactive). Besides, the activation (fluorescence interference) in [11] was -0.44% (inactive).

As for `CCOC(=O)N1CCC(NC(=O)C(C)n2c3ccccc3c3cnn(C)c(=O)c32)CC1` (stereo not drawn), the inhibition in [10] was 14% (inactive). Moreover, the activation (fluorescence interference) in [11] is 17.6% (inactive).

For `CC(=O)Nc1ccc(NC(=O)C(C)OC(=O)c2ccccc2C(=O)c2ccc(Cl)c([N+](=O)[O-])c2)cc1` (stereo not drawn), the inhibition was 102% (active) in assay [9], 72.6% (active) in assay [16], 102% in assay [17] and 98.8% in assay [18].

With `Cc1ccc(CS(=O)(=O)c2ncc(Cl)c(C(=O)Nc3nnc(C)s3)n2)cc1`, the inhibition in assay [9] is 103% (active); in assay [19], 31.5% (inactive); in [20] it was 104% (active). Further, the activity in assay [7] and in assay [8] was 97.2% throughout.

Take `COc1cc(NC(=O)c2[nH]cnc2C(N)=O)cc(C(=O)Nc2cccc(C(F)(F)F)c2)c1`: in [9], the inhibition was 101% (active). Moreover, the values for the activity in assay [7] and in [8] were 86.1% and 53.4%, respectively. The activity, % sensitization came out at 36.3% in [21], 52.5% in [22], 5.71% in assay [23] and 43.7% in [24].

On to `Cc1ccc(S(=O)(=O)N2CCN(C(=O)c3ccccc3-c3nc4ccccc4s3)CC2)c(C)c1`, for which the inhibition in assay [10] was 34.1% (inactive). Besides, the activation (fluorescence interference) in [11] was 4.66% (inactive).

Take `CC1=NN(c2ccc(Cl)c(C(=O)O)c2)C(=O)/C1=C/c1ccc(-c2ccccc2[N+](=O)[O-])o1`: the inhibition in assay [10] was 16.8% (inactive). The activation (fluorescence interference) in assay [11] is 6.42% (inactive).
